Whole data set: some 39,000 sequences, median “fluorescence intensity (a.u.)” near 4,300, cut for the highest 2% near 39,000. Many of the other results were omitted from the sample, so the highest values are more common in it than they were.

The assay deals with T1, OsSMF1 (Oryza sativa, UniProt Q6ZLB0 1-436).
T1 sequence: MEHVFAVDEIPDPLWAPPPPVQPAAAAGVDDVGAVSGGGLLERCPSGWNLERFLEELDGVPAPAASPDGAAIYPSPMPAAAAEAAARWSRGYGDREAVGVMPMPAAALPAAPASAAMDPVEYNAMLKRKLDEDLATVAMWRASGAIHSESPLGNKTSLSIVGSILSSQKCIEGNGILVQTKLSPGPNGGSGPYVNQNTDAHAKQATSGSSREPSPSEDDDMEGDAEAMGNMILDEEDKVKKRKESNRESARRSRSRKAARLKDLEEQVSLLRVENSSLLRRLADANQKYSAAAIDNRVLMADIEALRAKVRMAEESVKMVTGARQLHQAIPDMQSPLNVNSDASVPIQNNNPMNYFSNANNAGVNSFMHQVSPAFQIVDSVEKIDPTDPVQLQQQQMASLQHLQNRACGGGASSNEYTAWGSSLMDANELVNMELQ
Kind of assay: protein-binding microarray (RPBM); PBS, 2% BSA, 51.3 ng/ul salmon testes DNA, 50 uM zinc acetate, 200 nM TF, 25 C, 1 h; high values mean tight binding. The following applies: protein: recombinant; tags: N-terminal polyhistidine and DsRed monomer fusion (pET32a); chain copies: 2; label: CyDye5-dUTP incorporated in the synthesized complementary strand; 3' TTTTT single-stranded linker to array surface; dsDNA, one strand shown. In a few lines: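 Binding signal is defined as the fluorescence intensity of each feature in arbitrary units, read on an Axon 4000B scanner. Transcription factors with N-terminal polyhistidine and DsRed fusions came from E. coli BL21-CodonPlus and were purified on Ni–NTA. They were incubated at 200 nM for 1 h at 25 °C on a custom Agilent array that had been made double-stranded with Cy5-dUTP, with 50 µM zinc acetate present, and the array was washed.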
For the sequence “CTTTTCCCCGACTAAACACACCCATACTGTCAAAAGGTAACGGAGTCACCTAGTGCAG”, the binding signal is 26800 fluorescence intensity (a.u.).
As for “ATTATTTAAGTGATGATATGTAAATAACGAGTGAAGTTTTCGGAGTCACCTAGTGCAG”, the binding signal is 3400 fluorescence intensity (a.u.).
As to “AGTAGGGAAAGTTACAACGCAGCCTAACGTGGGATAGCGGCGGAGTCACCTAGTGCAG”, the binding signal is 3980 fluorescence intensity (a.u.).
The result for “CACCCGCGTGTATGCCAGCTAGGCTTGGCTCCGACGTGGACGGAGTCACCTAGTGCAG” reads 4790 fluorescence intensity (a.u.); that for “GCCCAAAGAAAGAAGGAGGTGGACACGTGGGAGATCTGCGCGGAGTCACCTAGTGCAG”, 11200 fluorescence intensity (a.u.); that for “CCATCTTCATCTCCATATCTTCTCCTCCTCGCGTCGGCAGCGGAGTCACCTAGTGCAG”, 3270 fluorescence intensity (a.u.).
Next, “AATATACAACACTATATTATTAATGCAGTCCAATCGATATCGGAGTCACCTAGTGCAG”: 37000 fluorescence intensity (a.u.); “CTGTTATCTTTCAATAAACCAAGGGAATTTTAGTTTGTTCCGGAGTCACCTAGTGCAG”: 33200 fluorescence intensity (a.u.); “ACCTCCCACACCTGTGTCGATCCAGGCAGGCCGAGCGCGACGGAGTCACCTAGTGCAG”: 43400 fluorescence intensity (a.u.).
The result for “GAAATGCCAAGTGTGAGAAGATGACGCACCCAAATGCAACCGGAGTCACCTAGTGCAG” reads 5640 fluorescence intensity (a.u.); that for “GGCCAGTTCTCTTCCACGTGGAGGCGGCCTCTCACAGCCGCGGAGTCACCTAGTGCAG”, 10300 fluorescence intensity (a.u.).
For “TAGGTCTTCGTCCCACGTGGCATTGACGTGGCGCTTACGCCGGAGTCACCTAGTGCAG”, the binding signal is 30000 fluorescence intensity (a.u.).
Next, “TGACTGCTGGCTCACATCCAGTCATTGGCTTAGCTAGCTGCGGAGTCACCTAGTGCAG”: 4160 fluorescence intensity (a.u.); “AGAGCCGAGGCCCGAATTCCTCCGGTCCTCCTCGTGACCCCGGAGTCACCTAGTGCAG”: 15400 fluorescence intensity (a.u.).
Next, “GCCTCTCCTCAAGCGGTGGAGAGCGCGGACGTGGACGTGCCGGAGTCACCTAGTGCAG”: 6520 fluorescence intensity (a.u.); “CTTGTCTAGTCCAGGACAACTGGGATGATTGAGCACCAGTCGGAGTCACCTAGTGCAG”: 3170 fluorescence intensity (a.u.).
The result for “GGCCAGGCCACCCCAACACGCCAGCCTCCCGGGCCGTTGACGGAGTCACCTAGTGCAG” reads 3250 fluorescence intensity (a.u.); that for “CCCATTGATGCTACAGAGAGTCCACGTCACCCTCGTCTGCCGGAGTCACCTAGTGCAG”, 42800 fluorescence intensity (a.u.).
“TTTGGTTTCCGGCCAAACATTGCCACGCCTAACTTAAGGCCGGAGTCACCTAGTGCAG”: the binding signal is 5170 fluorescence intensity (a.u.).
Regarding “CCGTCACGGATGACACTTATCTGTGACGGGCTATAGTTGACGGAGTCACCTAGTGCAG”, the binding signal is 4260 fluorescence intensity (a.u.).
“TTGAACCCCGTGTACATCAACAAACCACGTGTCCATCAAGCGGAGTCACCTAGTGCAG”: the binding signal is 6220 fluorescence intensity (a.u.).
Next, “CGACGCGGCGGCGAAAAGTCGGCGAACTGCGGCGAGGTGGCGGAGTCACCTAGTGCAG”: 30100 fluorescence intensity (a.u.); “TTATTCATACATGTCACTGCCAGGCTGCTGTCTACTTCTTCGGAGTCACCTAGTGCAG”: 4950 fluorescence intensity (a.u.); “AACTTCAATTTCAAATAACAGGGTCAAATAAACAAACCTACGGAGTCACCTAGTGCAG”: 4590 fluorescence intensity (a.u.).
Consider “TTTGCCACTGTCCTACTAGATCTTGGTCTTATTTGAGAAGCGGAGTCACCTAGTGCAG”, for which the binding signal was 3550 fluorescence intensity (a.u.).
Next, “TATTTGGTTTTGTAGGGGTTGGTTTGGGAAAATTGGAAAGCGGAGTCACCTAGTGCAG”: 4240 fluorescence intensity (a.u.); “ACGCATGGATCCACGTGACGTCACGCCACGTCATCCACCACGGAGTCACCTAGTGCAG”: 60800 fluorescence intensity (a.u.).
Next, “GATCAAATTGCCACGTAAGCGCCACGTCAATGCCATGTCACGGAGTCACCTAGTGCAG”: 48000 fluorescence intensity (a.u.).
The result for “ATTGGACGATAAAATATTGGACGGTGATTCACCTTTTAGACGGAGTCACCTAGTGCAG” reads 3170 fluorescence intensity (a.u.).
With “GGAAAGTGGACAATTAAATCAAGCGATGATGTGGATGTGGCGGAGTCACCTAGTGCAG”, the binding signal was 5830 fluorescence intensity (a.u.).
With “TTTATATAATAGTTACTTACTATACTATTAATACTTGATTCGGAGTCACCTAGTGCAG”, the binding signal is 16600 fluorescence intensity (a.u.).
Next, “ATGATGATGATCCTGATCCTGATCTTCCTCCTCGATCGACCGGAGTCACCTAGTGCAG”: 42700 fluorescence intensity (a.u.); “CCCACGGGATTGTCGGTCCCTCGTTTTGGTGATGCAGGACCGGAGTCACCTAGTGCAG”: 3570 fluorescence intensity (a.u.).
The result for “CCGTCGCCGTCGGCACCGCCGCCGGAGCTCCTCCCTGCTCCGGAGTCACCTAGTGCAG” reads 3220 fluorescence intensity (a.u.).
Next, “CGCCTTCGTCCCATCTCGACCGTCCACGTGTGGCCCATCCCGGAGTCACCTAGTGCAG”: 8200 fluorescence intensity (a.u.).
For the sequence “TTCAACGGCGCGTGCCGACGTGGCCGCTGCGGCGTGCGTGCGGAGTCACCTAGTGCAG”, the binding signal was 10300 fluorescence intensity (a.u.).
The result for “CACGATTGCTCGGTGAGCACTGAGCAGTGACCTCATTCGGCGGAGTCACCTAGTGCAG” reads 3820 fluorescence intensity (a.u.); that for “AGAGCAAGACAAGATGGTTAGTTCTCACACTTCAGATTGTCGGAGTCACCTAGTGCAG”, 41400 fluorescence intensity (a.u.); that for “TTGAGCAGCCTCCCTTCCCCGGCGAGCAGCCCCGCCGCCGCGGAGTCACCTAGTGCAG”, 3720 fluorescence intensity (a.u.).
Next, “TGTATTTGCTACCGTTTTCCAATATGTACCGTCATGTTTCCGGAGTCACCTAGTGCAG”: 3920 fluorescence intensity (a.u.); “GGTTGAATCAAATTGTTCCTCTGTTACACTTACACATCATCGGAGTCACCTAGTGCAG”: 3250 fluorescence intensity (a.u.); “AATACCGACGTGTCTAGACCTCAGCGACACACTGGAGCGTCGGAGTCACCTAGTGCAG”: 5000 fluorescence intensity (a.u.).
The result for “ATCATAGTATGCCGTACGGCCTGGACCTTCTGTCACGTGGCGGAGTCACCTAGTGCAG” reads 5660 fluorescence intensity (a.u.); that for “CCCCACTGATGATGATGATGACTCGATTCTATTCCACCGCCGGAGTCACCTAGTGCAG”, 5550 fluorescence intensity (a.u.); that for “CCTCTAGATCCTCTATGGTACTATATGTACAGTGCTGTTTCGGAGTCACCTAGTGCAG”, 42900 fluorescence intensity (a.u.).
With “CACGCAGTAGGGATCGAGGATGTCGTACGCGTACCTCTTCCGGAGTCACCTAGTGCAG”, the binding signal was 26100 fluorescence intensity (a.u.).
Next, “ATCGAAGGCGAGAGCTCTTCTTCTTCCCCTCCTCCAAGCACGGAGTCACCTAGTGCAG”: 60500 fluorescence intensity (a.u.); “TTGGCTTCTTCAACTTACGTTACCCAATGCATTATATTTGCGGAGTCACCTAGTGCAG”: 4300 fluorescence intensity (a.u.).
The result for “TCCACCCCACGTCCTCCTCCTCCCCAGCAGTCCCACCCGCCGGAGTCACCTAGTGCAG” reads 3570 fluorescence intensity (a.u.).
Next, “TGAACCTCGAAGATGCAAATATGTAGTAGTACGTAGGTCCCGGAGTCACCTAGTGCAG”: 3310 fluorescence intensity (a.u.).
For “GGATAAGTGCCCCTACCAATAGGTGGACCCTTGTCACTGGCGGAGTCACCTAGTGCAG”, the binding signal was 19300 fluorescence intensity (a.u.).
The result for “GTTGGAGATGCTCTGAGAAACGCATATGTGGATGGTCTTACGGAGTCACCTAGTGCAG” reads 48100 fluorescence intensity (a.u.); that for “TTTGCTCGTTGGCAGCGGCCAGCAGGCACGTGTAACGGCGCGGAGTCACCTAGTGCAG”, 4190 fluorescence intensity (a.u.); that for “GGGAGGAAGAAGAAAGGGAGAGAGAGGGGATGACATGTGGCGGAGTCACCTAGTGCAG”, 5680 fluorescence intensity (a.u.).
Take “ACAGGGTTGCCAAGCTCTTACTCAACCTAAACCACCAGAACGGAGTCACCTAGTGCAG”: the binding signal was 3200 fluorescence intensity (a.u.).
The result for “ACACAGATCTGCAACCAAAACAAATGCAACACTAAACACCCGGAGTCACCTAGTGCAG” reads 26100 fluorescence intensity (a.u.); that for “AGGAGGTAGGATAGTTCCCTCCGTAATGGATCGAGGATGTCGGAGTCACCTAGTGCAG”, 42000 fluorescence intensity (a.u.).
Next, “CCACACACTTATGAACACGAGTACAGCCGATGCCCTATAACGGAGTCACCTAGTGCAG”: 3390 fluorescence intensity (a.u.).
Next, “GTGTGGTTTTGCTGATGTGGCGCTGACGTGGCGATATTGACGGAGTCACCTAGTGCAG”: 48500 fluorescence intensity (a.u.); “TGCAAATTGCGAGACGGATTTATTAAGCCTAGTTAATCCGCGGAGTCACCTAGTGCAG”: 39400 fluorescence intensity (a.u.); “CCTTCCACATATGCTCATTCGAAAGTAACAAATTCACTCGCGGAGTCACCTAGTGCAG”: 3190 fluorescence intensity (a.u.).

Values taken from PMC7819943, “Rice protein-binding microarrays: a tool to detect cis-acting elements near promoter regions in rice”.
